Results: PubChem BioAssay (NCI)
Compounds without any hit were thinned out: in the full panel of roughly 83,000, 20% have a hit.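 Assay: single dose, 48 h. Readout: percent growth (0 = no net growth; negative = cell death). Active: <10.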 A number with no mark means an inactive call. Activity calls are given as the source filed them.

Columns and labels:
Assay in all cases: NCI-60 one-dose screen, 48 h (100 = growth as untreated, 0 = no growth, -100 = all killed)
Conditions in all cases: 10 µM unless noted
NCI-H226 lung = test system: NCI-H226 lung
NCI-H322M lung = test system: NCI-H322M lung
HOP-62 NSCLC = test system: HOP-62 NSCLC
NCI-H460 lung = test system: NCI-H460 lung
HOP-92 NSCLC = test system: HOP-92 NSCLC
NCI-H522 lung = test system: NCI-H522 lung
A549/ATCC NSCLC = test system: A549/ATCC NSCLC
786-0 renal = test system: 786-0 renal
COLO 205 colon = test system: COLO 205 colon

Compound	growth (NCI-H226 lung)	growth (NCI-H322M lung)	growth (HOP-62 NSCLC)	growth (NCI-H460 lung)	growth (HOP-92 NSCLC)	growth (NCI-H522 lung)	growth (A549/ATCC NSCLC)	growth (786-0 renal)	growth (COLO 205 colon)
O=C(CSc1nc2ccccc2c(=O)[nH]1)NCCN1CCCCC1	95.7%	94.8%	106%	104%	101%	90.6%	100%	102%	99%
CC1[C@H]2[C@H](C[C@H]3[C@@H]4CC=C5c6sc(Nc7ccccc7F)nc6CC[C@]5(C)[C@H]4CC[C@@]32C)O[C@]12CC[C@@H](C)CO2 (stereo partly drawn)	-29.2% (active)	-31.4% (active)	-62.4% (active)	-62.6% (active)	-59.2% (active)	-66.5% (active)	-63.5% (active)	-82.1% (active)	-88.3% (active)
Cc1ccc(-c2nc(C#N)c(S(=O)(=O)N3CCN(S(=O)(=O)c4ccc(Cl)cc4)CC3)o2)cc1	87.6%	97.1%	63%	99.6%	94.6%	71.2%	94.3%	49.1%	124%
COc1ccc(/C=N/NC(=O)Cn2nc(Cc3ccc(OC)cc3)c3onc(C)c3c2=O)cc1	49.6%	59%	42.8%	30.5%	-20% (active)	58.1%		-55.5% (active)	55.7%
Cn1cc(-c2nc(N)nnc2-c2c[nH]c3ccc(F)cc23)c2cc(Br)cnc21	1.02% (active)	34.8%	20.1%	0.596% (active)	-6.31% (active)	-52.3% (active)		5.54% (active)	-82.9% (active)
CC1(C)CC[C@]2(C(=O)O)CC[C@]3(C)C(=CCC4[C@@]5(C)C[C@@H](O)[C@@H]6OC(c7ccccc7Br)OC[C@@]6(C)C5CC[C@]43C)C2C1 (stereo partly drawn)	26.7%	21.2%	30.3%	4.53% (active)	-1.51% (active)	12.1%		24.9%	-36.9% (active)
C#CCOc1cc(N(CC)CC)ccc1C(C(=O)NC(C)(C)C)N(C(=O)C1CCc2cc(F)ccc2O1)c1ccccc1F (stereo not drawn)	34.4%	72.2%	49.5%	30.1%	18.6%	31.2%	35.2%	44.1%	12.9%
CC1(C)CC[C@]2(C(=O)O)CC[C@]3(C)C(=CCC4[C@@]5(C)C[C@@H](O)[C@@H]6OC(c7cccc(Br)c7)OC[C@@]6(C)C5CC[C@]43C)C2C1 (stereo partly drawn)	46.4%	38.7%	47.6%	20.2%	25.2%	16.3%	23%	52.7%	-31.4% (active)
C#CCOc1cc(N(CC)CC)ccc1C(C(=O)NC(C)(C)C)N(C(=O)C1CCc2cc(F)ccc2O1)c1ccccc1Br (stereo not drawn)	63.8%	86.3%	73.3%	52.3%	56.4%	47.6%	54.2%	59.4%	46.9%
COc1ccc(NC(=O)[C@@H](N)Cc2ccccc2)cc1C(=O)Nc1cccc(C2CC(=O)c3c(cc(OC)c(OC)c3OC)O2)c1 (stereo partly drawn)	69.8%	79.3%	86.8%	54.7%	44.4%	39.6%		72.2%	78.4%
C#CCOc1cc(N(CC)CC)ccc1C(C(=O)NC(C)(C)C)N(C(=O)C1CCc2cc(F)ccc2O1)c1ccc(F)cc1 (stereo not drawn)	43.5%	70.6%	70.2%	36.7%	39.8%	43.1%	39.8%	52.8%	32.4%
C#CCOc1ccc(/C=N/Nc2nc(-c3ccc(Cl)cc3)cs2)cc1OC	56.3%	89.3%		68%	48.8%	47.5%	64.4%	69.2%	54.7%
